Screening data: PubChem BioAssay, several laboratories
Only some compounds are listed: those with a hit (about 6.6% of all), similar ones and a draw of the others.
Beta apoptosis = beta cell apoptosis inhibition; INS-1E cytokine-induced death, ATP luminescence, 48 h; percent of positive-control rescue, neutral wells zero; protection from apoptosis, % (no concentration beside the values); 300,000 compounds, 0.8% hits;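 active = Every replicate reaches about 75%, or at least half do and their mean reaches it too, limit read from the data; inconclusive = At least half of replicates reach the limit but their mean does not; inactive = Under half of replicates reach the limit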;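 note: 0% = cytokine-treated negative control wells and 100% = positive control rescue; higher means more ATP so stronger rescue from cytokine killing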
Gli-Sufu antag = antagonists of Gli-Sufu signaling; 340,000 compounds, 0.74% hits; Sufu-KO-LIGHT fibroblasts, Gli luciferase reporter luminescence; inhibition, % at 5 µM;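 active = inhibition above about 55%, limit read from the data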;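 note: 0% = DMSO-treated cells and 100% = wells with medium but no cells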
CSC inhib = blocks cancer stem cells; cancer stem cell-like cells viability, luminescence; inhibition, % at 7.5 µM; 300,000 compounds, 1.1% hits; AID 2717; in the data active = inhibition above about 75%; inconclusive = no clear call, values can overlap the other calls; tested in HMLE shEcad cells
MPTP block = permeability transition pore inhibition | 360,000 compounds, 1.4% hits | inhibition, % at 10 µM | AID 602449 | isolated mouse mitochondria, Ca2+ swelling absorbance, 30 min;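 active = inhibition of 50% or more, scaled per plate between neutral and stimulator controls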;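 note: 0% = DMSO wells given calcium and 100% = 1 mM EGTA wells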
Mdm2 MdmX PPI = inhibitors of human Mdm2/MdmX interaction; O15151+Q00987; SaOS-2 split-luciferase Mdm2/MdmX complementation, luminescence; inhibition, % at 8 µM; 330,000 compounds, 3% hits;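 active = inhibition of at least 50% at 8 µM in the primary screen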
GRIN3A LBD mod = modulators (binders) of human NR3A ligand-binding domain; Tm shift relative to glycine control, % at 25 µM; NR3A LBD differential scanning fluorimetry, Tm shift; 0% = protein alone, 100% = glycine-bound protein; AID 1259313; 340,000 compounds, 2.5% hits;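 active = melting temperature shift of at least 10% of the positive control shift, at one fixed dose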
Mdm2 MdmX conf = human Mdm2/MdmX binding inhibition, confirmed. luminescent assay. inhibition, % at 8 µM. 10,000 compounds, 55% hits. shares compounds with Mdm2 MdmX PPI; in the data active = inhibition above about 40%
FLuc counter = full-length luciferase inhibition in Mdm2/MdmX counter-screen | shares compounds with Mdm2 MdmX PPI | SaOS-2 full-length luciferase counterscreen, luminescence | inhibition, % at 8 µM | 6,200 compounds, 77% hits | AID 504607;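 active = mean inhibition at 8 µM reaching about 37%, which flags the compound as non-specific, limit read from the data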;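 note: p53-null SaOS-2 cells with luciferase driven by a doxycycline-inducible promoter; compound on cells about two nights before reading with doxycycline added after day one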
The depositor's hits bear a star; ? = inconclusive; . = not tested or not shown.

SMILES | Beta apoptosis | Gli-Sufu antag | CSC inhib | MPTP block | Mdm2 MdmX PPI | GRIN3A LBD mod | Mdm2 MdmX conf | FLuc counter
CC(C)N=c1cc2n(-c3ccc(Cl)cc3)c3ccccc3nc-2cc1Nc1ccc(Cl)cc1 | 114* | 16 | 104* | 4 | 97* | 1 | 94* | 6
CCOC(=O)c1c(C)nc2sc(C(N)=O)c(N)c2c1-c1ccccc1 | -9 | 23 | 7 | -15 | 13 | -1 | . | .
FC(F)(F)c1nnc(-c2ccccc2)nc1N1CCCC1 | -4 | -13 | -6 | -2 | 19 | 0 | . | .
CNc1c(N)c(=O)oc2ccccc12 | . | 0 | -8 | 0 | 24 | 0 | . | .
Cc1nnc(NC(=O)C2CCN(S(=O)(=O)c3cc([N+](=O)[O-])ccc3Cl)CC2)o1 | 0 | 1 | . | 1 | 15 | -2 | . | .
Cc1cc(C(=O)N/N=C/c2c(C)nn(-c3ccccc3)c2C)n[nH]1 | -5 | -10 | 3 | 0 | 25 | -1 | . | .
Cc1[nH]c(=O)c(C#N)c(C)c1CCC(=O)Nc1cc(S(C)(=O)=O)ccc1Cl | 1 | 9 | -3 | 1 | -14 | -1 | . | .
O=C(N/N=C/c1c(O)ccc2ccccc12)c1cccnc1 | 96* | 68* | ? | 1 | 70* | -22 | 74* | 30
CCCn1c(NC(=O)c2cccc(S(=O)(=O)N3CCCC3)c2)nc2ccccc21 | 21 | -7 | . | 18 | 93* | -8 | 76* | 57*
CCOc1ccccc1C(=O)Nc1ccc2nc(N3CCN(c4ncccn4)CC3)cc(C)c2c1 | -5 | 18 | -2 | . | 96* | 1 | 84* | 51*
COCCNC(=O)C1Cc2c(ccc3ccccc23)O1 (centres undefined) | -1 | -4 | 5 | -2 | 5 | -2 | . | .
O=C(Cn1ncc(Cl)c(Cl)c1=O)NC1CCCCC1 | -9 | 3 | . | 1 | 100* | 4 | 76* | 56*
O=C(C[C@@H]1CC[C@H](NC(=O)Cc2ccccn2)[C@@H](CO)O1)NCCc1ccccc1 | . | . | . | -1 | . | . | . | .
CCN(CC)C(=O)C1=C(C)N(CCCN2CCCC2=O)C(=O)C(CC(=O)NC2CCCC2)C1 (centres undefined) | . | . | . | 0 | . | . | . | .
CCOC(=O)C1=CCN(S(=O)(=O)c2ccc(Br)cc2)C1c1ccc(C)cc1 (centres undefined) | . | . | . | 1 | . | . | . | .
COc1ccc(-c2oc3ccc(-c4cc(OC)c(OC)c(OC)c4)cc3c2C#Cc2ccccn2)cc1 | -1 | 17 | 37 | -1 | 85* | -8 | 64* | 64*
O=C(CCC1CCCC1)NNC(=O)c1cccc(Cl)c1 | -1 | -3 | . | 0 | 1 | -1 | . | .
CCc1c(C)nc2ncnn2c1Nc1ccc(C)cc1 | -3 | 14 | 15 | 0 | 13 | 0 | . | .
CCOc1ccc(NC(=O)C(Cc2ccccc2)NC(=O)C2CCCCC2)cc1 (centres undefined) | -3 | -2 | -6 | 7 | 0 | -14 | . | .
CCc1ccc(S(=O)(=O)Nc2cccc(-c3ccc4nnc(C)n4n3)c2)s1 | 11 | 18 | 12 | -1 | 55* | 0 | 53* | 85*
C[C@H]1CN=C(N(C)C)N1CCCC1CCCCC1 | -4 | 19 | 21 | 0 | -1 | 1 | . | .
COC(=O)c1ccc(-n2c(C)cc(C(=O)CCl)c2C)cc1 | 5 | 2 | 52 | -1 | 94* | -1 | 62* | 58*
COc1cc(C(=O)NC2CCCCC2)ccc1OCc1ccc(Cl)cc1Cl | -1 | 3 | 7 | 16 | 58* | 1 | 12 | .
CC1CCN(S(=O)(=O)c2ccc(C(=O)Nc3nnc(-c4ccco4)o3)cc2)CC1 | 9 | -5 | 17 | 0 | 54* | -5 | 48* | 34
CC(C)(C)N1C(=O)Cc2c1nc(N)c1c(N)nc(N3CCCCC3CO)c(C#N)c21 (centres undefined) | 10 | 14 | 16 | -2 | 68* | -11 | 24 | .
SMILES | Beta apoptosis | Gli-Sufu antag | CSC inhib | MPTP block | Mdm2 MdmX PPI | GRIN3A LBD mod | Mdm2 MdmX conf | FLuc counter
CC(=O)NC(c1ccc(N(C)C)cc1)c1cc(Cl)c2cccnc2c1O (centres undefined) | . | . | . | 1 | . | . | . | .
CCn1cnc2scc(-c3ccccc3)c2c1=O | -7 | 2 | -8 | 1 | 4 | -3 | . | .
CCCn1c(Nc2nc3ccccc3n2C)nc2ccccc21 | 111* | 5 | 104* | 2 | 90* | -2 | 100* | 53*
Cc1ccc(O)c(/C=N/NC(=O)Cc2ccc(Cl)cc2)c1 | . | -3 | 22 | 4 | 64* | -8 | 51* | 34
COc1ccc(C(C[N+](=O)[O-])c2c(-c3ccccc3)cc3ccccn23)cc1 (centres undefined) | -8 | -4 | ? | 1 | 96* | 2 | 16 | .
CS(=O)(=O)N(CC(=O)O)c1ccc(C23CC4CC(CC(C4)C2)C3)cc1 | 0 | 2 | -30 | 1 | -3 | 2 | . | .
C=C1C(C(=O)Nc2ccc(OC)cc2)C1C(=O)Nc1ccc(OC)cc1 (centres undefined) | -6 | 1 | -7 | 0 | 72* | -1 | 25 | .
O=C(CCCCCn1c(=S)[nH]c2ccc(N3CCOCC3)cc2c1=O)NCCc1ccccc1 | -3 | 34 | 39 | -12 | 51* | -7 | -10 | .
CCCNC(=O)c1nnsc1S(=O)(=O)c1ccc(Cl)cc1 | . | 4 | . | -1 | 96* | -2 | 100* | 51*
O=C(CCn1ccc2cc(S(=O)(=O)N3CCCC3)ccc21)NCCc1ccccc1 | 0 | -1 | -17 | 0 | 8 | 2 | . | .
CC(=O)Nc1cccc(NC(=O)CSc2nc(=O)n(CCN3CCOCC3)c3c2CCC3)c1 | -5 | -6 | -12 | 0 | 19 | 0 | . | .
Cc1ccc(C(=O)Nc2nc3ccccc3[nH]2)cc1 | 30 | 3 | 13 | -2 | 64* | 2 | 49* | 58*
Cc1ccc(NC(=O)CN2C(=O)S/C(=C\c3ccccn3)C2=O)cc1C | 0 | -4 | -14 | 0 | 68* | 2 | 29 | .
Nc1ccc(-c2nnnn2-c2ccc(N)cc2)cc1 | -7 | -2 | -2 | 0 | 16 | -1 | . | .
Cc1[nH]c2ccc(C(=O)NCc3ccccn3)cc2c1C | -6 | -13 | 1 | -1 | -12 | 0 | . | .
CC(Sc1nnc(Cc2cccs2)n1C1CC1)C(=O)NC1CCS(=O)(=O)C1 (centres undefined) | . | 0 | . | 1 | 0 | 3 | . | .
O=C1N[C@@H](Cc2ccccc2)C(=O)N2[C@H]3Nc4ccccc4[C@@]3([C@]34C[C@H]5C(=O)N[C@@H](Cc6ccccc6)C(=O)N5[C@H]3Nc3ccccc34)C[C@@H]12 | -1 | 5 | -13 | . | 53* | -1 | 20 | .
COc1ccc(OC)c(NC(=O)C2CC(=O)N(CCc3ccc(F)cc3)C2)c1 (centres undefined) | . | 2 | . | -2 | . | -3 | . | .
CCN1C(=O)c2cccc3c(S(=O)(=O)Nc4ccccn4)ccc1c23 | -13 | 34 | 8 | 1 | 75* | 1 | 46* | 68*
